# Out of some 340,000 compounds screened, about 3,400 (1%) were called active.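 Rule for the calls: active = inhibition above the mean over all tested compounds plus 3 SD (cut at about 4.2% in these data); inactive = the rest.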 The list comes from a sample in which actives are over-represented; it also holds similar structures and randomly drawn compounds.
# Target: Nuclear receptor subfamily 0 group B member 1 (Homo sapiens) (UniProt P51843)
# Assay: DAX1 (NR0B1) inhibitors, primary screen, cell-based, HEK293, Gal4-DAX1, luciferase luminescence (AID 504766);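 note: 0% = DAX1-transfected cells with DMSO and 100% = empty-vector control cells with DMSO; inhibition shows as a rise in luminescence from relieved DAX1 repression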
# Conditions: HEK293 Gal4-DAX1 luciferase reporter, at 6.75 µM, active compounds read high
# Sequence of Nuclear receptor subfamily 0 group B member 1 (Homo sapiens) (P51843 207-470 limits assumed): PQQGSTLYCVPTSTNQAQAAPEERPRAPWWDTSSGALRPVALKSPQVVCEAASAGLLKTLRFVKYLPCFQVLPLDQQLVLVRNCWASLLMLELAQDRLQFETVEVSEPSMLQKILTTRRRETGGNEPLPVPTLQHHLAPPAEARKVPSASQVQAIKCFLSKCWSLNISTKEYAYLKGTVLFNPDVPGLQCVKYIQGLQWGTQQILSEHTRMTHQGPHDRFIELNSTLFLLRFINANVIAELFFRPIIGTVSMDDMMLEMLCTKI
row,Compound,inhibition
1,COc1cccc(OC)c1C(=O)N1CCN(Cc2ccccc2F)CC1,2.65% (inactive)
2,COc1c(N2CCN(C(=S)Nc3ccccc3F)C(C)C2)c(F)cc2c(=O)c(C(=O)O)cn(C3CC3)c12 (stereo not given),4.24% (active)
3,COc1ccc(NC(=S)NCC2CCN(c3ccc(OC)cc3)C2)cc1 (stereo not given),0.86% (inactive)
4,Cc1cccc(Nc2nc(-c3ccccc3)cs2)n1,7.24% (active)
5,COc1ccc(-c2ccc3[nH]c4c(c3c2)CCN2C[C@H]3[C@H](C)ON(C)[C@H]3C[C@@H]42)cc1,-1.11% (inactive)
6,O=C(NCc1nnnn1-c1ccc(Cl)cc1)c1ccc2c(c1)OCO2,0.46% (inactive)
7,O=C(Nc1ccc(Cl)cn1)c1ccccc1-c1ccccc1,1.12% (inactive)
8,CC(=O)Nc1ccccc1NC(=O)c1cc(C)cc(C)c1,0.39% (inactive)
9,O=C(COC(=O)c1cncc(Br)c1)Nc1ccc(S(=O)(=O)N2CCOCC2)cc1,1.32% (inactive)
10,C=CCOc1ccccc1NC(=O)CN1C(=O)CNC1=O,4.47% (active)
11,COc1ccc(C(=O)NCC2CCCO2)cc1S(=O)(=O)NCc1ccc(Cl)cc1 (stereo not given),0% (inactive)
12,Cc1ccc([C@H]2C[C@H](O)[C@@H](n3cc(COC(=O)c4ccccc4)nn3)CN2CC2CCCCC2)cc1,2.07% (inactive)
13,Cc1cccc(OCCC(=O)Nc2ccccc2C(N)=O)c1,-0.79% (inactive)
14,COc1ccc(C(CNC(=O)CSc2ccccc2)N2CCOCC2)cc1 (stereo not given),1.43% (inactive)
15,COc1ccc(N2CCN(C(=O)C3CCN(C(=O)c4ccccc4Cl)CC3)CC2)cc1,-0.89% (inactive)
16,Cc1nc2ccccn2c(=O)c1NC(=O)c1ccc(Br)o1,1.03% (inactive)
17,Cc1ccc(CN(C)C[C@@H]2OCc3cnnn3CCCC(=O)N([C@@H](C)CO)C[C@H]2C)cc1,0.34% (inactive)
18,Cc1ccc([C@H]2N[C@]3(CCCN(CC4CCCCC4)C3=O)[C@H]3C(=O)N(Cc4ccccc4)C(=O)[C@@H]23)cc1,-0.61% (inactive)
19,Cc1cc(OCc2cc(C(=O)NCc3cc(C(C)C)no3)no2)cc(C)c1Cl,7.06% (active)
20,Cn1c2c(c(=O)n(C)c1=O)C(c1cccc(F)c1)C(C#N)=C(N)O2 (stereo not given),5.95% (active)
21,COC(=O)C[C@H]1C[C@@H]2c3cc(NC(=O)Nc4ccccc4)ccc3O[C@@H]2[C@@H](CO)O1,2.2% (inactive)
22,COc1ccc(C(=O)NC(=S)NC2CCCCC2)cc1,1.16% (inactive)
23,CCCOC(=O)c1[nH]c2c(c1C)C(=O)CC(c1cccs1)C2 (stereo not given),1.32% (inactive)
24,Cc1ccc(NC(=O)c2sccc2C)cc1[N+](=O)[O-],5.25% (active)

row,Compound,inhibition
1,COc1ccccc1C(=O)Nc1ccc(NC(=O)c2ccco2)c(C)c1,-0.21% (inactive)
2,CC(=O)Nc1cccc(-c2csc(Nc3cccc(C)n3)n2)c1,4.29% (active)
3,O=NN(CCCl)C(=O)NCCc1cccc[n+]1[O-],0.77% (inactive)
4,c1ccc(-c2ccc3c(c2)NC(C2Nc4cc(-c5ccccc5)ccc4O2)O3)cc1 (stereo not given),-0.52% (inactive)
5,Nc1ccc2c(c1)C(O)c1ccc(Cl)cc1-2 (stereo not given),1.37% (inactive)
6,COc1ccc(C(C(=O)NC(C)(C)C)N(C(=O)Cn2nnc3ccccc32)c2ccc(C(C)=O)cc2)cc1O (stereo not given),5.46% (active)
7,O=C(C1CCCO1)N1CCN(C(=O)C23CC4CC(CC(C4)C2)C3)CC1 (stereo not given),-0.78% (inactive)
8,COc1ccccc1OCCNC(=O)CCNC(=O)c1ccccc1Cl,0.98% (inactive)
9,O=C(Cc1ccc([N+](=O)[O-])cc1)NCCS(=O)(=O)N1CCN(c2ccccc2)CC1,-0.22% (inactive)
10,O=C(CNC(=O)N1CC(=O)Nc2ccccc21)Nc1ccc(Br)cc1F,0.45% (inactive)
11,O=[N+]([O-])c1ccc2oc(-c3cccc(O)c3)nc2c1,0.69% (inactive)
12,O=C(CN1CCCC1)Nc1sc2c(c1C(=O)Nc1ccccc1)CCCC2,1.85% (inactive)
13,CC(C)CC1C(=O)N(Cc2cn(Cc3ccco3)nn2)CCS(=O)(=O)N1Cc1ccc(-c2ccc(Cl)c(Cl)c2)cc1 (stereo not given),-1.34% (inactive)
14,CC1CCC2(CC1)NC(=O)N(CC(=O)NCc1ccco1)C2=O (stereo not given),3.52% (inactive)
15,Cc1ccc(-c2ccc(C3=CC(=O)CC(C)(C)C3=O)cc2)cc1,3.24% (inactive)
16,CC(NC(=O)C1CCC(CNc2c(N3CCOCC3)c(=O)c2=O)CC1)c1ccccc1 (stereo not given),0.2% (inactive)
17,COc1ccc(C(=O)NC2CC(C)(C)NC(C)(C)C2)cc1OC,0.53% (inactive)
18,COc1cc2sc(C)nc2cc1C,-1.73% (inactive)
19,CSC1=NN(c2ccccc2)CN(c2ccccc2)N1C,0.33% (inactive)
20,C[C@H]1CN([C@@H](C)CO)C(=O)CCCn2cc(nn2)CO[C@@H]1CN(C)S(=O)(=O)c1cccs1,-0.09% (inactive)
21,C[C@H]1CN([C@@H](C)CO)C(=O)CCCn2cc(nn2)CO[C@@H]1CN(C)S(=O)(=O)c1ccccc1C#N,0.36% (inactive)
22,CC1CCCCC12NC(=O)N(CC(=O)N1CCN(c3ccccc3)CC1)C2=O (stereo not given),1.67% (inactive)
23,CC1C/C(=N/NC(=O)c2cccs2)CC(C)(C)C1 (stereo not given),5.93% (active)
24,COCCCN1C(=O)C(CC(=O)NCc2cccs2)CC(C(=O)N2CCOCC2)=C1C (stereo not given),1.28% (inactive)

row,Compound,inhibition
1,COc1ccc(NC(=O)C2COc3ccccc3O2)cc1 (stereo not given),5.29% (active)
2,CCCCN1C(=O)C(CC(=O)NC(c2ccccc2)c2ccccc2)CC(C(=O)N2CCOCC2)=C1C (stereo not given),0.88% (inactive)
3,COc1cccc(/C=C2\SC(=S)N(CCCC(=O)N3CCOCC3)C2=O)c1,-0.53% (inactive)
4,CC12C(=O)N(n3cnnc3)C(=O)C1C1C=CC2C1 (stereo not given),5.77% (active)
5,COc1ccccc1N1CCN(C(=O)c2cc3c(-c4ccc(Cl)cc4)nn(C)c3s2)CC1,2.84% (inactive)
6,COc1cc(OC)c(C(=O)NC2CC(C)(C)NC(C)(C)C2)cc1OC,0.81% (inactive)
7,CC1CCCC(NC(=O)COC(=O)c2ccccc2C(=O)N(C)C2CCCCC2)C1C (stereo not given),-0.71% (inactive)
8,CN(C)/C=C(/C(=O)c1ccc(F)cc1)S(=O)(=O)c1ccc(F)cc1,7.15% (active)
9,CC(C)c1cc(C(=O)NC2CCCCCC2)c2ccccc2n1,-1.68% (inactive)
10,COc1cc(SC)ccc1C(=O)NCCOc1ccccc1Cl,4.52% (active)
11,Cc1ccccc1C#CC1=CC(=O)CC(C)(C)C1,-0.14% (inactive)
12,CCn1c(CSCc2c(Cl)cccc2Cl)n[nH]c1=S,-0.93% (inactive)
13,COc1ccc(C2Nc3ccccc3C(=O)N2c2ccc(Cl)cc2)cc1Cn1cc([N+](=O)[O-])cn1 (stereo not given),4.6% (active)
14,Cc1ccc(S(=O)(=O)N2C[C@H]3C(=O)C[C@@H](c4cccc5ccccc45)N(S(=O)(=O)c4ccc(C)cc4)[C@H]3C[C@H]2c2ccc(Cl)cc2)cc1,-0.08% (inactive)
15,CCOC(=O)C(=Cc1ccccc1)C(=O)c1ccccc1,-1.17% (inactive)
16,OCCC1CN(Cc2cccc(OC3CCCC3)c2)CCN1Cc1ccsc1 (stereo not given),5.86% (active)
17,Cc1ccc(S(=O)(=O)/N=C2\C=C(NS(=O)(=O)c3ccc(C)cc3)C(=O)c3ccccc32)cc1,-1.06% (inactive)
18,O=[N+]([O-])c1cccc(/C=N/Nc2ncc(Br)cn2)c1,3.56% (inactive)
19,Cc1ccc(/C=N/NC(=S)NC2CCCCC2)o1,4.44% (active)
20,Cc1nonc1NC(=O)CSc1nc2ccccc2cc1C#N,2.09% (inactive)
21,CC(=O)Nc1ccc(SCC(=O)NC(=O)c2ccc(Cl)cc2)cc1,0.53% (inactive)
22,NC(=O)C1(Nc2ccc([N+](=O)[O-])cc2)CCCC1,-1.28% (inactive)
23,CCc1ccc(NC(=O)CN2C(=O)CSC2=O)cc1,1.29% (inactive)
24,Cc1ccc(Cc2c(-c3ccccc3)nc3ccc(Cl)cn23)cc1,-0.15% (inactive)

row,Compound,inhibition
1,COc1cccc(OC)c1C(=O)NC(=S)Nc1ccc(N2CCOCC2)c(Cl)c1,0.83% (inactive)
2,CCCCCC(=O)N1C[C@H](O)[C@@H](n2cc(COC(=O)c3ccccc3)nn2)C[C@@H]1c1ccc(C)cc1,0.45% (inactive)
3,O=C(Nc1sc2c(c1C(=O)O)CCC2)c1ccccc1F,0.36% (inactive)
4,CNC(=O)C1CN(C(=O)c2cccc(S(=O)(=O)N3CCc4ccccc43)c2)c2ccccc2O1 (stereo not given),-2.16% (inactive)
5,Cn1c(CSCC(=O)Nc2ccccc2)nnc1SCc1ccccc1,-0.77% (inactive)
6,N#C/C=C1\Sc2ccccc2C(=O)N1CC(=O)N1CCN(S(=O)(=O)c2ccccc2)CC1,4.84% (active)
7,O=C(CSc1nnc(SCc2ccc(F)cc2)s1)Nc1ccc(C(=O)O)cc1,-0.63% (inactive)
8,Cc1cc(N=Nc2ccc3ccccc3c2)ccc1O,4.42% (active)
9,COc1cc(-c2nnc(NC(=O)CS(=O)(=O)c3ccc(Cl)cc3)o2)cc(OC)c1OC,0.2% (inactive)
10,c1ccc(Cn2nnc3c(NCC4CC4)ncnc32)cc1,1.59% (inactive)
11,COc1ccc(NC(=O)C(C)SCc2ccccc2)cc1 (stereo not given),6.52% (active)
12,CC1=C(C(=O)N(C)C)CC(CC(=O)NCCN2CCOCC2)C(=O)N1Cc1ccccc1 (stereo not given),0.86% (inactive)
13,O=C(c1ccncc1)N1CCN(S(=O)(=O)c2cccc([N+](=O)[O-])c2)CC1,0.88% (inactive)
14,Cc1cccc(C)c1NC(=O)CNC(=O)c1ccc(N2CCOCC2)c([N+](=O)[O-])c1,0.52% (inactive)
15,Cn1c(SCC(=O)Nc2cccc(NC(=O)c3cccs3)c2)nnc1-c1ccncc1,-0.64% (inactive)
16,COc1cccc(CSc2nc3nc(C)cc(C)n3n2)c1,1.86% (inactive)
17,COc1ccc2c(c1OC)C(=O)OC2Nc1nc(-c2ccccc2)cs1 (stereo not given),0.66% (inactive)
18,CCCCCCn1c(=O)n2n(c1=O)C[C@]1(OC(=O)NCc3ccc(OC)c(OC)c3)CN(S(=O)(=O)c3ccc(C)cc3)C[C@]1(O)C2,-0.07% (inactive)
19,Clc1ccc(-c2cc(COc3ccccc3)no2)cc1Cl,0.18% (inactive)
20,COC(=O)c1sc(SC)c(S(=O)(=O)C(C)C)c1N/N=C(\C#N)S(=O)(=O)c1ccccn1,4.53% (active)
21,CCc1nnc(NC(=O)c2ccco2)s1,1.93% (inactive)
22,O=C(CNC(=O)c1cc(=O)[nH]c2ccccc12)Nc1ccc(F)c(F)c1,7.53% (active)
23,NS(=O)(=O)c1ccccc1NC(=O)c1c(O)c2ccccc2[nH]c1=O,4.59% (active)

# Source: PubChem BioAssay AID504766 (The Scripps Research Institute Molecular Screening Center, 2011)
